This is part of a sample that, as a whole, favours compounds with a hit. Of some 79,000 tested, about 15% had one in any assay. Calls of active or inactive are those of the source. Rule as the data show it: active = growth inhibition above about 70%; inactive = the rest.
Key:
[1] = NCI Yeast Anticancer Drug Screen. Data for the rad50 strain (AID 155);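 also: 0% = growth of vehicle-only cultures of the same strain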; conditions: S. cerevisiae rad50 strain growth inhibition; at 50.0 µM; stronger effect = higher value
Outline: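 Compounds were tested on a yeast strain with an engineered DNA damage repair alteration; the reported value is growth inhibition normalised to vehicle treatment.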

[2] = NCI Yeast Anticancer Drug Screen. Data for the mec2-1 strain (AID 157); conditions: S. cerevisiae mec2-1 strain, at 50.0 µM, stronger effect = higher value
Outline: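 mec2-1 yeast strain, carrying an alteration in DNA damage repair or cell cycle control, was exposed to compounds; growth inhibition was measured relative to vehicle-treated controls.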

[3] = NCI Yeast Anticancer Drug Screen. Data for the sgs1 mgt1 strain (AID 161);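 also: 0% = growth of cultures given vehicle only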; conditions: S. cerevisiae sgs1 mgt1 strain, at 50.0 µM, stronger effect = higher value
Outline: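 Yeast cells carrying a defined DNA-repair defect were exposed to test compounds. Growth inhibition was measured relative to vehicle-treated controls.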

[4] = NCI Yeast Anticancer Drug Screen. Data for the cln2 rad14 strain (AID 165);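 also: 0% = growth equal to vehicle treated cultures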; conditions: S. cerevisiae cln2 rad14 strain, at 50.0 µM, stronger effect = higher value
Outline: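 Yeast carrying cln2 and rad14 alterations (cell cycle control and DNA damage repair) were exposed to compounds. Growth inhibition was measured against vehicle-treated controls.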

[5] = NCI Yeast Anticancer Drug Screen. Data for the bub3 strain (AID 167); conditions: S. cerevisiae bub3 mutant strain, at 50.0 µM, stronger effect = higher value
Outline: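 Growth of a checkpoint-deficient yeast mutant is measured after compound exposure. Values represent inhibition relative to vehicle.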

[6] = NCI Yeast Anticancer Drug Screen. Data for the mlh1 rad18 strain (AID 175); conditions: S. cerevisiae mlh1 rad18 strain growth inhibition; at 50.0 µM; stronger effect = higher value
Outline: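 Growth inhibition of the yeast strain was measured after compound exposure and expressed relative to vehicle-treated controls. The strain carries defined defects in DNA damage repair.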

Measured: growth inhibition

CCCCOC(=O)/C(=C\c1ccc(OC(C)=O)c(OC)c1)NC(=O)c1ccccc1
inactive: [1] 4.7% | [2] 7.6% | [3] -1.5% | [4] -10.3% | [5] 14.9% | [6] -6.35%

CCC1OC(=O)C(CC)OC1=O (stereo unspecified)
inactive: [1] -5.75% | [2] -20.2% | [3] -25.6% | [4] -2.05% | [5] -28.9% | [6] -24.4%

COC(=O)CCc1cc(=O)oc2ccc3cc(CC(=O)OC)oc3c12
inactive: [1] 5.75% | [2] -7.65% | [3] 4.7% | [4] -6.1% | [5] -7.2% | [6] 2.15%

O=C(O)c1c(CC(Cc2ccc3c(c2)CCCC3)C(=O)O)ccc2c1CCCC2 (stereo unspecified)
inactive: [1] 46.3% | [2] 23.6% | [3] 9.8% | [4] 11.8% | [5] 40.9% | [6] 56.7%

CCOC(=O)CSc1nnc(N)s1
inactive: [1] 21% | [2] 6.55% | [3] -6.15% | [4] 3.15% | [5] -6.75% | [6] -1.5%

Cn1cccc1/C=N/N=C(/N)NO
inactive: [1] 22.9% | [2] -9.85% | [3] -13.7% | [4] -4.5% | [5] -18.5% | [6] -0.4%

COC(=O)CCCCl
inactive: [1] -51% | [2] -56.4% | [3] -38% | [4] 8.25% | [5] -21% | [6] -15.6%

NNc1ccc(S(=O)(=O)C(F)F)cc1
inactive: [1] 29.9% | [2] -29.2% | [3] 20.6% | [4] 41% | [5] 41.2% | [6] 13.1%

COc1ccccc1C(OC)c1ccccc1C(=O)O (stereo unspecified)
inactive: [1] -10.9% | [2] -17.1% | [3] -1.4% | [4] -12.5% | [5] -4.7% | [6] -16.1%

O=C1O/C(=C/c2ccc(O)cc2)c2ccccc21
inactive: [1] 0.9% | [2] -26.9% | [3] -4.1% | [4] -15.1% | [5] 6.9% | [6] -11.4%

CC(C)CSCC1OC(n2cnc3c(N)nccc32)C(O)C1O (stereo unspecified)
inactive: [1] -6.15% | [2] -13.8% | [3] -7.85% | [4] 10% | [5] -12.7% | [6] -20.4%

c1ccc(SC(Sc2ccccc2)=C2CCC2)cc1
inactive: [1] 9.7% | [2] -8.1% | [3] 10.4% | [4] 14.8% | [5] 18% | [6] -6.35%

CCCCCCCCCCCCCCCCSS(=O)(=O)O
inactive: [1] 8.5% | [2] 15.7% | [3] 15.8% | [4] -1.15% | [5] 0.15% | [6] 4.9%

COc1cccc2c1C(=O)C1(O)CCCCC21 (stereo unspecified)
inactive: [1] -55.8% | [2] -41.6% | [3] -65.3% | [4] -21.4% | [5] -59.5% | [6] -25.7%

CCN(CC)CCCC(C)Nc1c2ccc(Cl)cc2nc2c(Cl)cc(Cl)cc12 (stereo unspecified)
inactive: [1] -8.55% | [2] 4.75% | [3] 2.5% | [4] 23.6% | [5] 28.3% | [6] -8.85%

COc1cccc2c(Cl)c3ccc(Cl)cc3nc12
inactive: [1] 11.4% | [2] 5.25% | [3] 0.8% | [4] -39.1% | [5] -18.9% | [6] 15.8%

CCC(C(O)c1ccc(Cl)cc1)C(O)(C(F)(F)F)C(F)(F)F (stereo unspecified)
active: [1] 99.4% | [2] 99.5% | [3] 99.6% | [4] 99.5% | [5] 99.3% | [6] 99.4%

N#CCCc1c(-c2ccccc2)nc(N)[nH]c1=O
inactive: [1] 2.35% | [2] 0.85% | [3] 2.75% | [4] -38.4% | [5] -14.6% | [6] -9.75%

OCC(O)C(O)C(O)c1nn(-c2ccccc2)c2nc3ccccc3nc12 (stereo unspecified)
inactive: [1] 3.6% | [2] 1.3% | [3] 3.4% | [4] 7.15% | [5] 11.3% | [6] 17.2%

NC1c2ccccc2CCc2ccccc21
inactive: [1] 13.6% | [2] -13.7% | [3] 17.6% | [4] 3.55% | [5] 6.8% | [6] 6.8%

Cc1c([N+](=O)[O-])cc(C(=O)O)cc1[N+](=O)[O-]
inactive: [1] 35.6% | [2] -0.15% | [3] 16.4% | [4] -7.4% | [5] 2.55% | [6] 27.9%

CCC(=O)c1ccc(OC(C)=O)cc1
inactive: [1] 36% | [2] -4.75% | [3] -4.85% | [4] -23.4% | [5] 5.7% | [6] 4.65%

O=c1c(N2CCOCC2)c(N2CCOCC2)c1=O
inactive: [1] -21.6% | [2] -22.9% | [3] 0.25% | [4] 15.4% | [5] -24.4% | [6] -1.1%

O=S(=O)(CSc1ccccc1)c1ccccc1
inactive: [1] -21.9% | [2] -33.1% | [3] -16.6% | [4] -8.35% | [5] -25.6% | [6] -39.1%

CC(C)CCNC(=O)CS(=O)(=O)c1ccc(N)cc1
inactive: [1] -2.15% | [2] -3.05% | [3] -11.9% | [4] -34.2% | [5] -23.1% | [6] -8.55%

C=C(C)C1CC=C(/C=N/O)CC1 (stereo unspecified)
inactive: [1] -4.6% | [2] 4% | [3] 5.65% | [4] -13.7% | [5] 8.1% | [6] 2.8%

O=C(c1ccccc1)c1ccccc1C(=O)c1ccccc1
inactive: [2] 25.6% | [3] 54% | [4] -43% | [6] 52%
active: [1] 77% | [5] 70.4%

O=C(Nc1ccc2[nH]c3c(-c4ccccc4)nccc3c2c1)c1ccccc1[N+](=O)[O-]
inactive: [1] 15.8% | [2] -21.2% | [3] -5.3% | [4] 6.65% | [5] -2.75% | [6] 5.35%

CCN=NNc1ccc(C#N)cc1
inactive: [1] 6.4% | [2] 2.15% | [3] -0.25% | [4] 6.1% | [5] 16.9% | [6] 0.55%

CCOC(=O)c1ccc(CSc2ccccc2C(=O)OCC)cc1
inactive: [1] -10.3% | [2] -13.1% | [3] 9.95% | [4] -60.1% | [5] -17.1% | [6] -43.2%

O=C(NCCCCCCNC(=O)Nc1cccc2ccccc12)Nc1cccc2ccccc12
inactive: [1] -13.9% | [2] -14.4% | [3] 7.05% | [4] -7.75% | [5] -2.3% | [6] -13.6%

O=c1[nH]c2ccccc2nc1/C=C/NC(=S)Nc1ccccc1
inactive: [1] -11.4% | [2] -18.1% | [3] -20% | [4] 6% | [5] -0.95% | [6] -2.2%

CCN(c1ccccc1C(=O)O)S(=O)(=O)c1ccc(C)cc1
inactive: [1] 1.9% | [2] -1.95% | [3] 23.2% | [4] 27.6% | [5] 22% | [6] 11.9%

CN(C)c1ccc(C=C2C(=O)CC(C)(C)CC2=O)cc1
inactive: [1] 12.5% | [2] 10.2% | [3] 23.1% | [4] 16.1% | [5] 5.85% | [6] -8.4%

CSCCC(NC(=O)c1c(Cl)ccc(Cl)c1Cl)C(=O)O (stereo unspecified)
inactive: [1] -8.45% | [2] -0.75% | [3] 18.6% | [4] -18.6% | [5] 0.6% | [6] -16.4%

CC1C(=O)C(c2ccccc2)(c2ccccc2)CC[N+]1(C)C (stereo unspecified)
inactive: [1] 1.1% | [2] 5.4% | [3] 2.8% | [4] -13.7% | [5] 4.1% | [6] 10.4%

From PubChem BioAssay (NCI)
